# Sampled rows, rich in hits. Any-hit rate of the full collection: about 10%.
# HEK293 tox: kills HEK 293 cells; HEK 293 viability, ATP luminescence (CellTiter-Glo), 48-72 h; Potency, µM (highest dose often 115 µM), actives largely listed as inhibitors; 6.6% of 94,000 active; AID 1345083; note: nearly all actives have a fitted effect of over 60% in size
#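 CellTiter-Glo luminescence (cellular ATP) was read after 48 or 72 hr of compound exposure at 37 degree Celsius. Cells were HEK 293 plated at 250 cells/well.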
# FLuc inh: Photinus pyralis luciferase inhibition; P08659; purified P. pyralis luciferase, luminescence, biochemical; Potency, µM (doses to about 115 µM), usual class: inhibitors; 2.5% of 76,000 active; note: nearly all actives have a fitted effect of over 65% in size
#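 Purified P. pyralis luciferase (10nM final) in 50mM Tris acetate pH 7.5, 10mM Mg acetate, 0.01% Tween-20, 0.05% BSA with 10uM D-luciferin and 10uM ATP. Compounds titrated qHTS. Luminescence imaged on CCD.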
# GPT2 inhibitor: inhibitors of human GPT2 alanine aminotransferase; Potency, µM (titrated, usually from 57.7 µM), hits mostly inhibitors; Q8TD30; Recombinant GPT2, coupled pyruvate oxidase/HRP Amplex Red fluorescence; AID 1671188; 0.25% of 100,000 active; note: nearly all actives have a fitted effect of over 60% in size
#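 Fluorescence read-out: pyruvate from GPT2 turnover coupled to pyruvate oxidase, HRP and Amplex Red (0.2mM ThPP, 0.2U/mL PO and HRP, 50uM Amplex final). Substrates 250uM a-KG, 2mM L-alanine; enzyme 10ng/uL; 30 min RT.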
# NPR1 antag: blocks ANP-stimulated signaling of human Npr1 receptor | P16066 | HEK293 hNpr1 GloSensor cGMP, ANP-stimulated luminescence | Potency, µM (series often up to 46.3 µM), most hits filed as inhibitors | 1.6% of 76,000 active | AID 1347048; calls by dose curve; note: nearly all actives have a fitted effect of over 60% in size
# Target sequence (P16066 whole entry, looked up): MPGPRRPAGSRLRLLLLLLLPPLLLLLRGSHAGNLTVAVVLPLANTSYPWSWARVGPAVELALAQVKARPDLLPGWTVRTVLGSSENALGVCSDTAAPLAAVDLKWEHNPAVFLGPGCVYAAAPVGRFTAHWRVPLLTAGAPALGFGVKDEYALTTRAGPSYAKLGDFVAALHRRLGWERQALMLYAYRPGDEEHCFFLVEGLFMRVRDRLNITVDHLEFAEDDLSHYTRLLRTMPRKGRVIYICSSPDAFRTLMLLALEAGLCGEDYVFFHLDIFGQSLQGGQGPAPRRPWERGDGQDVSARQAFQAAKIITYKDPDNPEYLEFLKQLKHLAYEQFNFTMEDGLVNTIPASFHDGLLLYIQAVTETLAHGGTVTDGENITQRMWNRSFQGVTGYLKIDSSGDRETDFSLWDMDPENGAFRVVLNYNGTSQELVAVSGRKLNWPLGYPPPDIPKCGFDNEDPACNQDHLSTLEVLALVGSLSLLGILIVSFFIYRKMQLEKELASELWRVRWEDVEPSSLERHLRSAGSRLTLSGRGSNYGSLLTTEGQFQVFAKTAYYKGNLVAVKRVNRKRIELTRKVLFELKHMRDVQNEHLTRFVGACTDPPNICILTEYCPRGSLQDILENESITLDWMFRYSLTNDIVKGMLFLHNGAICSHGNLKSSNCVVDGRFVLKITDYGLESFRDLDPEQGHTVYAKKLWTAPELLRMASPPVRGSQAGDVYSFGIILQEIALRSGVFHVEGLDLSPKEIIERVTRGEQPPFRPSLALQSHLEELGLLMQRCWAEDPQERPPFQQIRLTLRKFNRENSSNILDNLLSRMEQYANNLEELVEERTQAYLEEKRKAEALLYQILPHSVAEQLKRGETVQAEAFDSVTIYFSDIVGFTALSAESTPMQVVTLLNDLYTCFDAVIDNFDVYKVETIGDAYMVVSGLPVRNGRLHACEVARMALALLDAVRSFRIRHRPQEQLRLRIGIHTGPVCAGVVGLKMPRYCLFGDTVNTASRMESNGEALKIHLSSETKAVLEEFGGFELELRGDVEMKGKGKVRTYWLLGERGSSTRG
#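 HEK293 cells stably expressing human Npr1 and cGMP GloSensor pGS-40F, loaded 2 h with 2% GloSensor reagent, given compound 30 min at room temperature. Luminescence read before and 20 min after 0.1 nM hNppA.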
# NIH3T3 tox: NIH 3T3 cell cytotoxicity | Potency, µM (series often up to 96.7 µM), hits mostly inhibitors | 4.3% of 94,000 active | NIH 3T3 viability, CellTiter-Glo ATP luminescence, 48-72 h; note: nearly all actives have a fitted effect of over 55% in size
#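 NIH 3T3 cells at 400 cells/well received 23 nL of compound by pintool and were incubated 48 or 72 h at 37 °C. Viability was read as ATP-coupled CellTiter-Glo luminescence.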
# Hits are given with their value; - = inactive; ? = inconclusive; . = no result shown; ! = not active in a repeat; [ ] = dose if it differs, or a comment. Unless noted, calls come from the whole dose curve; as a rule, active = well fitted curve in the direction sought with a large enough effect; inconclusive = small, poorly fitted or top-dose-only effect, or another doubt; inactive = no such curve, though single readings can be large; an effect the other way counts as inactive or inconclusive.
SMILES,HEK293 tox,FLuc inh,GPT2 inhibitor,NPR1 antag,NIH3T3 tox
COc1ccc2cc(C(C)C(=O)Oc3ccc(C(N)=S)cc3)ccc2c1 (stereo not drawn),.,.,-,.,.
CSc1ccc(-c2cccc(CN3CCC(NC(=O)c4ccccc4Cl)CC3)c2)cc1,39.8µM,.,.,.,?
N#Cc1cccnc1N1CCCC(CO)(CCCc2ccccc2)C1 (stereo not drawn),?,-,-,-,?
COc1ccccc1-c1cccc(CN2CCC(NC(C)=O)CC2)c1,-,.,-,.,?
O=C(OCc1ccccc1)N1CCOCC12CCN(Cc1ccccc1)CC2,25µM,-,-,-,?
CC1CCN(C(=O)[C@@H](C)C2CC[C@@]3(C)CC[C@H](NC(=O)c4ccccn4)[C@@H](C)[C@@H]3[C@H]2O)CC1 (stereo partly drawn),-,-,-,-,-
Cn1ncc2c(NCCc3nnc(N)s3)nc(-c3ccncc3)nc21,-,-,-[11.5 µM],-,-
Cn1c(C(=O)N2CCc3c(n(Cc4cccnc4)n(-c4ccccc4)c3=O)C2)cc2ccccc21,-,-,-,-,28.2µM
COc1ccc2cc(C3CN(C(=O)c4ccc(C)cc4OC)CCO3)ccc2c1 (stereo not drawn),22µM,22µM,-[11.5 µM],?,45µM
O=C(c1ccnc(-c2ccccc2-c2ccccc2)c1)N1CCCC1,?,-,-,-,35.5µM
CCOc1ccccc1C(=O)NC1CCN(c2cnn(CC)c(=O)c2)CC1,-,-,-,-,?
Cc1nnc2ccc(N3CCCC(NC(=O)c4ccccc4)C3)nn12 (stereo not drawn),-,.,.,.,-
O=C(NCc1ccccc1)c1nc2sccn2c1-c1cccc(C(F)(F)F)c1,-,.,-,.,-
c1ccc(CNC[C@H]2Cn3c(-c4ccccc4)cnc3CO2)cc1,?,-,-,-,-
CCc1c(-c2nc(C3CCOC3)no2)[nH]c2ccccc12 (stereo not drawn),?,-,-,-,?
Cc1nc(NCc2ccc(C(=O)N3CCCCC3)cc2)cc(C2CC(N)C2)n1 (stereo not drawn),?,-,-,-,-
O=C(Cn1nc2n(c1=O)CCCC2)Nc1ccc2c(c1)OCCO2,-,20µM,-,-,-
Cc1ccc2c(n1)N(C)[C@H](CO)CCN(CC1CCCCC1)C2,45µM,-,-,-,?
CN(C)C[C@@H]1CN(C2CCOCC2)C[C@H]1NC(=O)c1cccc(Cl)c1,-,-,-,-,-
CC1=C[C@@H](CNC(=O)CCC(=O)O)[C@H](C(C)C)C[C@H]1Cc1nc2ccc(F)cc2[nH]1,-,-,-,-,-
CNCC[C@H](Oc1cccc2ccccc12)c1cccs1,.,.,9.7µM!,.,.
CC(=O)N1CCN(C(=O)C[C@@H]2CCNC[C@@H]2Cc2cc(CN3CCOCC3)on2)CC1,-,-,-,-,-
CO[C@@]12[C@H](COC(N)=O)C3=C(C(=O)C(C)=C(N)C3=O)N1C[C@@H]1N[C@@H]12,.,.,14µM!,.,.
CCn1c2c(c(=O)n1-c1ccccc1)CCN(Cc1cncc(OC)c1)C2,-,-,-,-,100µM
OCc1ccc(-c2cc(-c3ccncc3)c3cncn3c2)cc1,?,-,-,-,40µM
SMILES,HEK293 tox,FLuc inh,GPT2 inhibitor,NPR1 antag,NIH3T3 tox
CCc1ccc(C(=O)N2CCC(OC3CCN(C)CC3)CC2)cc1,-,-,-,-,-
Cc1nc(CN2C[C@H](C(=O)Nc3cccc(Cl)c3)C[C@@H]2c2ccc(F)cc2)cs1,50µM,-,-,?,50µM
CNC(=O)c1cccc(-c2cnc3[nH]cc(CC(=O)N4CCCC4)c3c2)c1,?,-,-,-,?
COCC(=O)NC1CCC12CCN(S(=O)(=O)c1ccc3c(c1)OCCO3)CC2 (stereo not drawn),-,.,-,.,-
COc1ccc(NC(=O)NC[C@H]2COCc3nc4ccccc4n32)cc1,-,89µM,-,-,?
OCC1CN(Cc2ccc(Br)cc2)CC12CCNCC2 (stereo not drawn),40µM,-,-,-,40µM
Cc1ccc(NC(=O)NC[C@H]2O[C@@H](CC(=O)NCCN3CCOCC3)[C@H](O)[C@@H]2O)cc1,-,-,-,-,-
COCC(=O)N1CCCC(N2C(=O)c3c(c(C)nn3-c3ccccc3)C2C(C)C)C1 (stereo not drawn),?,.,.,.,-
CC(C)(C)CN1CCOC[C@H]1c1ncc(-c2ccc(Cl)s2)[nH]1,79.4µM,-,-,-,?
O=c1[nH]c(C2CCCN(Cc3ccccc3)C2)nn1-c1ccccc1 (stereo not drawn),100µM,-,-,-,89.1µM
Cc1nn(-c2ccccc2)c2c1C(C(C)C)N(C1CCCN(C(=O)c3ccc(F)cc3)C1)C2=O (stereo not drawn),28.2µM,.,.,.,?
CCOCCNC(=O)C1CCCCN1Cc1ccc(-c2cccs2)cc1 (stereo not drawn),?,.,-,.,40µM
COc1ccc(C(=O)N2CCCN(C)c3ccccc32)c(OC)c1,?,-,?,-,?
CCc1cccc(NC(=O)CC2CCCN(c3cnn(CC4CC4)c(=O)c3)C2)c1 (stereo not drawn),?,-,-,-,39.8µM
Cc1ccc(OCc2nc(C3CN(C(=O)Cc4ccsc4)C3)no2)cc1,89µM,-,-,-,?
CN1CCC(OC2CCN(C(=O)c3ccccc3)CC2)CC1,-,-,-,-,-
Cc1ncsc1C(=O)N1CCC2(CC1)OC(=O)N(Cc1ccccc1F)C2(C)c1ccccc1 (stereo not drawn),-,-,-,-,10µM
COc1ccc(-c2cc(CC3(NCc4ccccc4)COC3)no2)cc1,100µM,-,-,-,?
COc1ccc(CNC[C@H]2Cn3cc(-c4ccccc4)nc3CO2)cc1,?,-,-,-,?

# High-throughput results deposited in PubChem by National Center for Advancing Translational Sciences (NCATS).
